According to PubChem BioAssay AID2289 (National Center for Advancing Translational Sciences (NCATS), 2010):
Among all 340,000 compounds or so, about 3,300 (0.97%) were called active. Not shown: some 9% with an inconclusive outcome. Calls follow the shape of the dose curve; as a rule, active = well fitted inhibition curve with a large enough effect; inconclusive = small, poorly fitted or top-dose-only effect, or effect the other way; inactive = flat fitted curve, though single readings scatter. The list shows a part of the results.

Assay: qHTS Assay for Modulators of miRNAs and/or Inhibitors of miR-21; also: nearly all actives have a fitted effect of over 55% in size
Conditions: HeLa miR-21-FLuc reporter, luciferase luminescence, 48 h; actives lower the signal
Method in brief: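 Luminescence from a firefly luciferase reporter carrying a miR-21 binding site downstream, stably expressed under a CMV promoter in HeLa cells that make miR-21 endogenously, reports miRNA modulation after 48 h compound exposure up to approximately 40uM final.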
Potency is read from the fitted curve at half-maximal effect.

Potency, active:
Nc1c(-c2ccc(Cl)cc2)cnc2c(-c3ccccc3)cnn12 0.414 µM, c1ccc(-c2cc3nccc(-c4ccccn4)n3n2)cc1 3.69 µM, Nc1c(-c2cccs2)cnc2c(-c3ccc(F)cc3)cnn12 0.329 µM, COc1ccc(-c2cnc3c(-c4ccc(F)cc4)cnn3c2N)cc1 0.521 µM, Nc1c(-c2ccccc2)cnc2c(-c3ccccc3)cnn12 0.0927 µM, Nc1c(-c2ccc(Cl)cc2)cnc2c(-c3ccc(F)cc3)cnn12 0.585 µM, Nc1c(-c2ccc(Cl)cc2)nnn1-c1ccccc1 2.33 µM, Nc1c(-c2ccccc2)cnc2cc(-c3ccccc3)nn12 0.414 µM, Nc1c(-c2cccc(Cl)c2)cnc2c(-c3ccccc3)cnn12 1.65 µM, Nc1c(-c2ccc(Cl)cc2)cnn1-c1ccccc1 1.65 µM, O=C(Nc1ccccc1F)c1ccc(OCc2ccccc2)cc1 5.21 µM, CC(=O)Nc1cccc(NC(=O)c2ccc(COc3ccccc3)cc2)c1 1.47 µM, CCOC(=O)C(=O)N(Nc1ccc(C)cc1)c1ccc(C)cc1 9.27 µM, O=C(O)c1ccc(N=NNc2cccc([N+](=O)[O-])c2)cc1 5.85 µM, CCOC(=O)/C(N=Nc1ccc2c(c1)OCO2)=C(\C)O 4.65 µM, CC(=O)/C(N=Nc1ccc2c(c1)OCO2)=C(\C)O 6.56 µM, C/C(=N\NC(=O)COc1ccccc1)c1cccs1 14.7 µM, C/C(=N\NC(=O)COc1ccccc1[N+](=O)[O-])c1cccs1 5.21 µM, Cc1ccn(-c2cccc(-n3ccc(C)n3)n2)n1 2.61 µM, O=C(NCC1CCCO1)C(=O)c1c[nH]c2ccccc12 (configuration not stated) 18.5 µM, O=C(NC1CCCCC1)C(=O)c1c[nH]c2ccccc12 4.14 µM, O=C(Nc1ccccc1)c1cc2n(n1)C(C(F)(F)F)CC(C1CC1)N2 (configuration not stated) 6.56 µM, COc1cccc(Nc2ncnc3ccccc23)c1 2.33 µM, COc1ccc(Nc2ncnc3sc(C)cc23)cc1 11.7 µM, COc1cccc(Nc2ncnc3sc(C)cc23)c1 6.56 µM, COc1ccc(Nc2cc(Nc3cccc(OC)c3)ncn2)cc1 14.7 µM, COc1cccc(Nc2ncnc3sccc23)c1 7.36 µM, Cc1ccc(-c2nc(-c3ccncc3)no2)cc1C 0.585 µM, COc1ccc(-c2nc(-c3ccncc3)no2)cc1 0.464 µM, CSc1ccccc1-c1nc(-c2ccncc2)no1 1.85 µM, COc1ccc(-c2nc(-c3ccc(Br)cc3)no2)c(OC)c1 0.585 µM, Cc1ccc(/C=N/Nc2ccc(Cl)c(C(=O)O)c2)s1 0.165 µM, Cc1cc2cc(C=C(C#N)C#N)c(Cl)nc2cc1C 7.36 µM, O=C(N/N=C\c1ccco1)Nc1cccc(Cl)c1 1.85 µM, Cc1cc(C)c(C#N)c(SCc2cn3ccccc3n2)n1 18.5 µM, Cc1ccc2nc(-c3ccc(NS(=O)(=O)c4ccc(F)cc4)cc3)sc2c1 6.56 µM, C/C(=N/NC(=O)c1ccoc1C)C12CC3CC(CC(C3)C1)C2 8.26 µM, C=CCn1c(SCC(N)=O)nnc1-c1cc2c(s1)CCC(CC)C2 (configuration not stated) 13.1 µM, CN(c1ccccc1)S(=O)(=O)c1nnc(NC(=O)c2cccs2)s1 0.117 µM, COc1ccc(-c2cc3nc(C)cc(C)n3n2)cc1 3.29 µM, Cc1ccc(C(=O)NC(=S)NCC2CCCO2)cc1Br (configuration not stated) 8.26 µM, Cc1ccc(-c2cc(C(=O)O)n(Cc3ccccc3)n2)cc1 14.7 µM, COC(=O)c1ccc(-c2ccc(F)cc2)nc1C 6.56 µM, c1ccc(C2=NN(c3ccccc3)CC2)cc1 5.21 µM, CCOC(=O)/C=C(\C)N1N=C(c2ccccc2)CC1c1ccccc1 (configuration not stated) 2.33 µM, COc1ccc(-c2nnc(-c3ccc(F)cc3)o2)cc1 1.04 µM, Cc1cc(OCc2cc(C(=O)N3CCCCCC3)no2)cc(C)c1Cl 5.85 µM, COc1cc(/C=C/c2nc3ccccc3s2)cc(OC)c1O 13.1 µM, Cc1ccccc1-c1nc(Cc2ccccc2)no1 14.7 µM, Cc1cccc2sc(NC(=O)C3CCCO3)nc12 (configuration not stated) 13.1 µM, CCCCOc1ccc(CSc2nncn2N)cc1 14.7 µM, O=C(/C=C/c1cccc2ccccc12)N1CCOCC1 6.56 µM, CCOC(=O)/C(C#N)=C/Nc1ccccc1OC 5.21 µM, C/C(=N\Nc1ccc(Cl)c(C(=O)O)c1)c1ccc[nH]1 14.7 µM, Cc1cccc(C(=O)Nc2ccc3c(c2)ncn3C)c1 1.47 µM, Cc1cc2cc(CCNC(=O)c3cccs3)c(=O)[nH]c2cc1C 3.69 µM, CCOC(=O)C1CCCN(C(=O)CCc2nnc(-c3ccc(C(C)=O)s3)o2)C1 (configuration not stated) 3.29 µM, Nc1c(C(=O)N/N=C/c2ccccc2)cnn1-c1ccccc1 1.47 µM, O=C(Oc1ccc2c(c1)OCO2)c1ccc(F)cc1Cl 16.5 µM, O=C(/C=C/Nc1ccccc1O)c1ccco1 18.5 µM, Clc1nc(-c2cccnc2)nc2scc(-c3ccccc3)c12 7.36 µM, COc1cc(OC)c2c(=O)cc(-c3ccccc3)oc2c1 6.56 µM, COc1ccc(-c2cc(=O)c3ccccc3o2)cc1 5.85 µM, O=c1cc(-c2ccccc2F)oc2ccccc12 5.21 µM, Fc1cccc2sc(Nc3nc4cc5c(cc4s3)OCCO5)nc12 0.208 µM, Fc1cccc2sc(Nc3nc4cc5c(cc4s3)OCO5)nc12 3.69 µM, O=C(O)c1ccc(N=Nc2c(O)[nH]c3ccc(Br)cc23)cc1 3.69 µM, O=C(O)c1ccc(N=Nc2c(O)[nH]c3cc(Cl)ccc23)cc1 0.165 µM, COc1cc2c(cc1OC)-c1cc(Nc3ccc4c(c3)OCCO4)nc(=O)n1CC2 8.26 µM, CCc1nc2oc3ccccc3c(=O)c2c(=O)n1-c1ccc(C)cc1 1.65 µM, Cc1cc(C)n2c(nc3ccccc32)c1C(=O)NN 10.4 µM, Fc1ccc2nc(N3CCOCC3)sc2c1 16.5 µM, Clc1cc(Cl)c2nc(N3CCOCC3)sc2c1 16.5 µM, Clc1ccc(-c2nsc(N3CCOCC3)n2)c(Cl)c1 1.04 µM, Nc1nc2c(Cl)cc(Cl)cc2s1 18.5 µM, Fc1ccc2nc(N3CCCC3)sc2c1 4.14 µM, COc1ccc(/C=C/C(=O)c2ccc[nH]2)cc1OC 5.21 µM, COc1ccc(/C=C/C(=O)c2ccc[nH]2)c(OC)c1OC 14.7 µM, O=C(/C=C/c1ccc2c(c1)OCO2)c1ccc[nH]1 3.69 µM, O=C(NCc1ccccn1)C(=O)Nc1ccccc1 6.56 µM, CC(C)CCNC(=O)C(=O)Nc1ccccc1 2.07 µM, CC(CCc1ccccc1)NC(=O)C(=O)Nc1ccccc1 (configuration not stated) 1.65 µM, CC(C)CCNC(=O)c1ccc(-c2ccccc2)cc1 8.26 µM, CS(=O)(=O)c1cnc2c(-c3ccsc3)cnn2c1N 5.21 µM, CS(=O)(=O)c1cnc2c(-c3ccc(F)cc3)cnn2c1N 1.85 µM, O=C(c1ccccc1)c1ccc2c(c1)OCCCO2 2.07 µM, O=C(CCc1ccccc1)c1ccc2c(c1)OCCCO2 3.69 µM, O/N=C(/CCc1ccccc1)c1ccc2c(c1)OCCO2 7.36 µM, Cc1cc(O)c(C(=O)Cc2csc(C)n2)c(O)c1 5.85 µM, Cc1oncc1-c1csc(-c2ccccc2)n1 5.21 µM, O=C1C2C(C(=O)N1/N=C/c1cccc([N+](=O)[O-])c1)C1C=CC2C12CC2 (configuration not stated) 18.5 µM, O=C(Cn1c(/C=C/c2ccccc2)nc2ccccc21)Nc1ccc(F)cc1 5.21 µM, Cc1cccc(NC(=O)Cn2c(/C=C/c3ccccc3)nc3ccccc32)c1 5.85 µM, Cc1ccc2c(c1)OC(c1ccc3c(c1)OCCO3)CC2=O (configuration not stated) 16.5 µM, O=C1CC(c2ccc3c(c2)OCCO3)Oc2ccccc21 (configuration not stated) 14.7 µM, COc1ccc(C2CC(=O)c3ccccc3O2)cc1 (configuration not stated) 16.5 µM, O=C1CC(c2ccc3c(c2)OCCO3)Oc2ccc([N+](=O)[O-])cc21 (configuration not stated) 0.261 µM, CC(C)c1nc(C#N)c(NN)o1 16.5 µM, N/C(=N\OC(=O)/C=C/c1ccccc1Cl)c1cccnc1 2.07 µM, N/C(=N\OC(=O)/C=C/c1ccccc1Cl)c1ccncc1 0.414 µM, COc1ccc(-n2nc3cc(C)c(N)c(Br)c3n2)cc1 4.14 µM, CC1CCC/C(=N\Nc2ccc(Cl)c(C(=O)O)c2)C1 (configuration not stated) 6.56 µM, O=[N+]([O-])c1ccc2cn(-c3ccccc3)nc2c1 1.65 µM, C(=N\Nc1ncnc2nc[nH]c12)/c1cccs1 4.14 µM, Cc1ccsc1/C=N/Nc1ncnc2nc[nH]c12 3.29 µM, Fc1ccccc1/C=N/Nc1ncnc2nc[nH]c12 5.21 µM, Cc1ccccc1/C=N/Nc1ncnc2nc[nH]c12 6.56 µM
